Compound activity from PubChem BioAssay.
In the library only some 3% were active in any assay of this set; here they are far more common.
SENP6 inh – blocks the human protease SENP6 | Recombinant SENP6 catalytic domain, aminoluciferin luminescence | inhibition, % at 10 µM | actives 1.8% (n = 330,000) | AID 2599;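 active = inhibition above about 50% at the single tested dose, limit read from the data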;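 also: plate controls were DMSO wells with enzyme for no effect and DMSO wells lacking enzyme for full effect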
SENP7 inh – inhibitors of human SENP7 protease; Q9BQF6; recombinant SENP7, Z-RLRGG-aminoluciferin luminescence, 40 min; inhibition, % at 5 µM; actives 1.5% (n = 330,000); AID 434973;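 active = inhibition above about 50% at the single test dose, limit read from the data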;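 also: plate controls were DMSO with enzyme for no effect and no enzyme buffer wells for full effect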
Target sequence (Q9BQF6 706-1050 limits assumed): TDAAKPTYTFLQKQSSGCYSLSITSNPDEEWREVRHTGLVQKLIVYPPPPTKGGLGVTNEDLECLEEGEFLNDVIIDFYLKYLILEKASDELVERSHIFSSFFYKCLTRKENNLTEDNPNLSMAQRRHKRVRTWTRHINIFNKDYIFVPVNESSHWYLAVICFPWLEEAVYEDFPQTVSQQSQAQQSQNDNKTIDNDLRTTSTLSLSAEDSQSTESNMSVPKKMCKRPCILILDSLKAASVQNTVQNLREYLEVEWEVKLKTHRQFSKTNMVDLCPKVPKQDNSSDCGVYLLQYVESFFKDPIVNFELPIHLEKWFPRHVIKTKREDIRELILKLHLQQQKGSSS
PPC-1+TRAIL kill – compounds killing PPC-1 cancer cells with TRAIL present (potentiator screen, no TRAIL-free arm). cell killing (% activity), % at 4 µM or 5 µM. PPC-1 cells + TRAIL, ATPLite viability luminescence. actives 0.41% (n = 220,000). AID 1443;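 active = cell killing above 50% in the first pass at 4 µM, then a duplicate retest at 5 µM averaging 50% or more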;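 also: plate controls were cells with TRAIL plus DMSO for no effect and medium-only wells lacking cells for full effect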
SENP8 block-1 – blocks human SENP8 cleavage of Nedd8 substrate; actives 0.64% (n = 360,000); inhibition, % at 20 µM; Q96LD8; recombinant SENP8, Nedd8 substrate fluorescence; in the data active = inhibition mostly above about 40%, no sharp cut-off; inactive = mostly below about 27%
Target sequence (Q96LD8 whole entry, looked up): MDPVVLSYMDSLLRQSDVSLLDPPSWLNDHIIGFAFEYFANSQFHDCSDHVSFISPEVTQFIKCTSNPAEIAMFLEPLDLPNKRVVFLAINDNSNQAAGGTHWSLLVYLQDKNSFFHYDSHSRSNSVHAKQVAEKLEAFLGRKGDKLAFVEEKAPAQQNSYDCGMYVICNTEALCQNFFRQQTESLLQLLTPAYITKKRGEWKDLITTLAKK
SENP8 block-2 – inhibitors of human SENP8 protease. Q96LD8. purified SENP8, Z-RLRGG-aminoluciferin cleavage, luminescence. inhibition, % at 10 µM. actives 1.2% (n = 330,000). AID 2540; in the data active = inhibition above about 50%
TRAIL sens C8 – caspase-8 TRAIL sensitization | AID 624354 | NB7+C8 cells + TRAIL, ATPlite viability luminescence | actives 1% (n = 360,000) | inhibition (viability loss, TRAIL sensitization), % at 10 µM;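 active = compounds causing at least 50% loss of cell viability in the single-dose screen, relative to plate controls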
* = called active by the depositor; i = inactive; . = no result given.

SMILES	SENP6 inh	SENP7 inh	PPC-1+TRAIL kill	SENP8 block-1	SENP8 block-2	TRAIL sens C8
O=C(Cn1cc(COc2ccc(Br)cc2[N+](=O)[O-])nn1)c1ccc(O)cc1	.	.	.	36	.	-9
O=C(CNc1ccc(F)cc1)c1ccccc1	65*	19	1	21	32	-7
CC1=NN(C(N)=S)C(=O)C1N=Nc1c(C)cc(C)cc1C (stereo unspecified)	16	1	9	26	-8	0
COc1ccc(CNC(=O)/C=C/[C@H]2O[C@@H](n3ccc(=O)[nH]c3=O)[C@H](O)[C@@H]2O)cc1	.	.	.	26	.	-15
C/C=C/c1ccc(OCCCCn2cncn2)c(OC)c1	-6	-1	13	2	7	-4
C[C@H]1CN([C@@H](C)CO)C(=O)CCCn2nncc2CO[C@H]1CN(C)C(=O)c1ccccc1	.	.	.	12	.	-12
Nc1cc(N)cc(-c2nc3ccccc3o2)c1	8	5	.	-410	3	11
CCOC(=O)N1CCN(c2cc(NCCC(=O)O)c3c4c(onc24)-c2ccccc2C3=O)CC1	48	26	34	88*	26	5
COc1cccc(/C=C/C(=O)c2ccc3c(c2)OCCO3)c1OC	-22	4	.	9	4	71*
CN1OC[C@@H]2CN[C@H](c3ccc(-c4cc5ccccc5o4)cc3)C[C@@H]21	.	.	.	-24	.	86*
CCN(CC)c1ccc(C(=O)OCC(=O)Nc2ncccn2)cc1	1	6	.	-44	2	-11
O=C(OCCC12CC3CC(CC(C3)C1)C2)c1ccc(NCc2cc(O)ccc2O)cc1	.	.	.	16	.	92*
CCCCC[n+]1ccn(C2=C([O-])c3ccccc3C(=O)/C2=N\S(=O)(=O)c2ccc(Cl)cc2)c1	47	19	25	71*	19	46
Cc1cccc(NC(=O)CNC(=O)CSc2ncccn2)c1C	-1	9	.	13	-2	11
Cc1ccc2nc(-c3ccc(NC(=O)C(C)Sc4nncs4)cc3)sc2c1 (stereo unspecified)	-7	37	.	i	5	52*
CC(=O)Nc1cc2c(cc1[N+](=O)[O-])-c1ccccc1C2O (stereo unspecified)	.	.	.	41*	.	4
CCS(=O)(=O)c1ncc(Cl)c(C(=O)Nc2ccc(S(=O)(=O)N3CCC(C)CC3)cc2)n1	11	0	.	6	5	94*
COc1ccc(NS(=O)(=O)c2ccc(N/N=C(\C)c3ccncc3)c([N+](=O)[O-])c2)cc1	10	6	54*	38	-1	31
c1cc(-c2cc3nc(NC4CCCCC4)ccn3n2)ccc1OCCN1CCOCC1	.	.	.	i	.	21
CC(C)CCC(C)NC(=O)CN1C(=O)NC(C)(c2ccc3ccccc3c2)C1=O (stereo unspecified)	5	-7	.	11	10	21
Cc1sc(NC(=O)c2cccc(N3C(=O)CCC3=O)c2)nc1-c1ccccc1	7	-3	.	-195	1	50*
Cc1[nH]n(-c2ccccc2)c(=O)c1/C=N/c1ccccn1	-10	1	6	41*	1	11
CSc1nc2sc(-c3ccccc3)cc2c(=O)n1N	95*	98*	49	-111	94*	33
Cc1nc2ccccc2c(=O)n1/N=C/c1ccc(O)c(O)c1O	19	9	.	69*	5	3
COc1ccc(C(=O)N(C)Cc2cnn(Cc3ccccc3)c2)cc1S(=O)(=O)N1CCOCC1	-11	-12	.	8	-9	27
SMILES	SENP6 inh	SENP7 inh	PPC-1+TRAIL kill	SENP8 block-1	SENP8 block-2	TRAIL sens C8
OC(CN1CCN(Cc2ccccc2)CC1)c1ccc(F)cc1 (stereo unspecified)	-22	-6	58*	7	-5	-4
CC1O[C@@H](OC2C(O)C(O)C(CO)O[C@H]2OC2C[C@]3(C)C(CC(O)C4[C@@H]([C@]5(C)CC[C@@H](C(C)(C)O)O5)CC[C@]43C)[C@@]3(C)CCC(O)C(C)(C)C23)C(O)C(O)C1O (stereo partly specified)	-3	4	.	14	9	-11
Cc1ccc(O)c(N=Cc2sc3ccccc3c2Cl)c1	30	1	24	8	1	-6
CC(C)(C)C(=O)Cn1ncc(Cl)c(Cl)c1=O	.	.	13	19	.	8
CC(C)NC(=O)c1cc2n(n1)C(C(F)(F)F)CC(c1ccco1)N2 (stereo unspecified)	-22	-2	8	14	1	9
O=C(O)c1cc(S(=O)(=O)N2CCOCC2)c[nH]1	-15	-3	.	24	-7	-12
Cn1c(=O)c2c(SCC(=O)Nc3ccccc3F)nc(C3CC3)nc2n(C)c1=O	-12	-13	.	16	-1	50*
CCOc1ccc(NC(=S)N2CCC(NC(=O)c3ccco3)CC2)cc1	-16	1	.	10	-1	-5
CC(C)C(NC(=O)c1ccccc1F)C(=O)NCCCn1ccnc1 (stereo unspecified)	6	7	.	1	0	-1
CC(C)[C@H](NC(=O)N1CC(=O)Nc2ccccc21)C(=O)N1CCC(C(=O)O)CC1	18	0	.	13	3	3
COc1ccc(S(=O)(=O)N2CCN(c3ccccc3OC)CC2)cc1	-1	-4	.	10	-2	13
COc1ccccc1NC(=O)c1nc(S(=O)(=O)Cc2ccccc2)ncc1Cl	-3	6	.	23	7	94*
CC1(C)Cc2nc3sc4c(SCC(=O)NCc5ccccc5)ncnc4c3cc2CO1	4	-1	13	-23	4	20
Cn1c(N=NC(=O)c2ccccc2)c(O)c2ccccc21	70*	49	44	24	41	60*
CC1CCN(C(=O)COC(=O)C2CCN(S(=O)(=O)c3ccc(Cl)c(C(F)(F)F)c3)CC2)CC1	-1	-2	.	18	3	-2
N/C(=N\OC(=O)Nc1ccc(Cl)cc1)c1ncc(C(F)(F)F)cc1Cl	-22	5	13	20	-5	-3
Cc1ccc(CSc2nc3ccncc3n2CC(=O)Nc2cc(C)cc(C)c2)cc1	-2	-2	19	0	3	51*
CCc1ccc2nc(N(CCCN(C)C)C(=O)c3ccc(S(=O)(=O)N4CCCc5ccccc54)cc3)sc2c1	8	-8	.	6	1	68*
O=C(NCCc1ccccc1)C(c1cccs1)N(C(=O)CCl)c1ccc(Cl)cc1 (stereo unspecified)	18	-8	9	3	-3	96*
Cc1ccc(Cl)cc1NS(=O)(=O)c1ccccc1	.	.	.	0	.	-14
Clc1ccc(-n2cnc3c(Cl)ncnc32)cc1Cl	.	.	.	14	.	74*
